From PubChem BioAssay come the findings set out here.

The source made the active and inactive calls.

The test system of experiment [1] is Plasmodium falciparum Sir2 (PF13_0152, Sir2A). Briefly: pfSir2 binders on small-molecule microarrays, primary screen, biochemical, small-molecule microarray, 635 nm fluorescence (AID 1098).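 Further: score merges spot fluorescence intensity with its signal-to-noise ratio.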 The following applies: small-molecule microarray binding, fluorescence 635 nm; higher = more signal.
Experiment [2] can be described thus: small-molecule microarray binders of probe aDKK1, primary screen, biochemical, biotinylated probe, 635/667 nm fluorescence (AID 1099).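 Further: score merges 667nm spot fluorescence with signal to noise across triplicate slides.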 The following applies: higher = more signal.
The nature of experiment [3]: small-molecule microarray binders of probe aCHRDL2, primary screen, biochemical, biotinylated probe, 635/667 nm fluorescence (AID 1100). The following applies: higher = more signal.
Experiment [4] is described as follows: splicing luciferase reporter signal modulators, primary screen, spliceosome inhibition project, cell-based, HEK293, splice +/- reporter (AID 1101).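 Further: HEK293 cells carrying a splicing-competent luciferase reporter gene; test concentration not given here.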 The following applies: luminescence, 24 h, higher = more signal, called active from +8 up or from −8 down.
The target of experiment [5] is Fibroblast growth factor 10 (Homo sapiens) (UniProt O15520). Briefly: FGF10 binders on small-molecule microarrays, primary screen, biochemical, small-molecule microarray, 635 nm fluorescence (AID 1102). The following applies: FGF10 binding, fluorescence 635 nm, higher = more signal.
Experiment [6] relates to glycogen synthase kinase-3 (GSK3A per assay name; protocol says GSK3B). Briefly: GSK3 binders on small-molecule microarrays, primary screen, biochemical, small-molecule microarray, 635 nm fluorescence, GSK3A (AID 1103). Further: the record names both GSK3A and GSK3B. The settings on record: small-molecule microarray binding, fluorescence 635 nm; higher = more signal.
For experiment [7], the target named is Epidermal growth factor receptor (Homo sapiens) (UniProt P00533). Briefly: EGFR binders on small-molecule microarrays, primary screen, biochemical, small-molecule microarray, 635 nm fluorescence (AID 1104).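 Further: score merges 667 nm emission intensity with spot signal to noise over triplicate slides.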 The settings on record: EGFR binding, higher = more signal.
Experiment [8] addresses Follistatin-related protein 3 (Homo sapiens) (UniProt O95633). Briefly: FSTL3 binders on small-molecule microarrays, primary screen, biochemical, small-molecule microarray, 635 nm fluorescence (AID 1105).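 Further: score merges emission near 667 nm and signal to noise per printed spot across three slides.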 The following applies: FSTL3 binding, higher = more signal.
In experiment [9] the target is Dickkopf-related protein 1 (Homo sapiens) (UniProt O94907). Briefly: DKK1 binders on small-molecule microarrays, primary screen, biochemical, small-molecule microarray, 635 nm fluorescence scan (AID 1106).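 Further: score merges emission near 667 nm with signal to noise over three replicate slides.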 The settings on record: DKK1 binding, higher = more signal.
Experiment [10] deals with Inhibin beta A chain (activin A). Briefly: INHBA (activin A) binders on microarrays, primary screen, biochemical, small-molecule microarray, 635 nm fluorescence scan (AID 1107).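 Further: mouse activin A protein probed at 4.33 µg/mL on printed slides; score merges bound-protein fluorescence near 667 nm with spot signal-to-noise.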 The settings on record: small-molecule microarray binding, higher = more signal.
Experiment [11] concerns Human papillomavirus type 1a protein E7 (residues 44-93). Briefly: HPV1a E7 fragment binders on microarrays, primary screen, biochemical, small-molecule microarray, residues 44-93, 635 nm fluorescence (AID 1108).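 Further: E7 fragment applied at 1 µg/mL in TBST for 1 h at 4 C; score combines spot fluorescence with its signal to noise ratio.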 The following applies: small-molecule microarray binding, fluorescence 635 nm; higher = more signal.
A short description of experiment [12]: modulators of HCV replicon luciferase signal, primary screen, HCV replication inhibitor project, Huh7 cells, luciferase reporter (AID 1109).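 Further: huh7 hepatoma cells harbouring a luciferase neomycin HCV replicon reporter; luciferase luminescence as measure of HCV replicon replication; test concentration not given here.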 The following applies: 48 h, higher = more signal. In general terms: Replicon systems follow genome replication, usually without infectious particles.
The target in experiment [13] is Left-right determination factor 2 (Homo sapiens) (UniProt O00292). Briefly: LEFTY2 binders on small-molecule microarrays, primary screen, biochemical, small-molecule microarray, 635 nm fluorescence scan (AID 1110). The settings on record: LEFTY2 binding, higher = more signal.
The target of experiment [14] is Calmodulin-1 (Homo sapiens) (UniProt P0DP23). Briefly: CALM1 binders on microarrays, EGTA buffer, profiling panel, biochemical, small-molecule microarray, Cy5-labelled CALM1 (AID 1111).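 Further: labelled calmodulin applied in Tris saline Tween buffer holding calcium plus EGTA and DTT.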 The following applies: Cy5-CALM1 binding fluorescence, higher = more signal.
Experiment [15] has the same target. Briefly: calcium-bound CALM1 binders on microarrays, profiling panel, artefact control for SMM control-protein annotation, biochemical, small-molecule microarray, Cy5-labelled CALM1, plus calcium (AID 1112).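 Further: score merges spot fluorescence with signal to noise from triplicate slides.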 The settings on record: Cy5-CALM1 binding fluorescence, higher = more signal.
Experiment [16] is described as follows: small-molecule microarray binders of probe aWnt5a, primary screen, biochemical, biotinylated probe, 635/667 nm fluorescence (AID 1113).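 Further: score merges 667 nm fluorescence intensity with signal-to-noise per printed feature.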 The following applies: higher = more signal.
A short description of experiment [17]: small-molecule microarray binders of probe aShh, primary screen, biochemical, biotinylated probe, 635/667 nm fluorescence (AID 1114).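 Further: probe is biotin-labelled aShh protein from a stem cell growth factor screen; measures binding of labelled protein to compounds printed on the slide; score merges feature fluorescence at 667 nm with signal-to-noise.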 The following applies: higher = more signal.
Experiment [18] can be described thus: small-molecule microarray binders of probe aNog, primary screen, biochemical, biotinylated probe, 635/667 nm fluorescence (AID 1115).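 Further: probe is biotinylated aNog protein used at 0.15 µg/mL for 1 h at 4 C; z-score combines 667 nm fluorescence of each spot with its signal to noise.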 The settings on record: higher = more signal.
Experiment [19] concerns the target Torsin-1A-interacting protein 1 (Homo sapiens) (UniProt Q5JTV8). Briefly: LAP1 binders from COS7 cell lysate, primary screen, small-molecule microarray, 635/667 nm fluorescence (AID 1116). The following applies: COS7-hLAP1 lysate binding, 635 nm fluorescence, higher = more signal.
Experiment [20] has as its target Alpha-bungarotoxin (Bungarus multicinctus) (UniProt P60615). Briefly: alpha-bungarotoxin binders on microarray, profiling panel, artefact control for SMM control protein annotation, biochemical, small-molecule microarray, Alexa647 label, 635/667 nm fluorescence (AID 1117). The settings on record: alpha-BTX-A647 binding fluorescence, higher = more signal.

Chain of Left-right determination factor 2 (Homo sapiens) (O00292 whole entry, looked up): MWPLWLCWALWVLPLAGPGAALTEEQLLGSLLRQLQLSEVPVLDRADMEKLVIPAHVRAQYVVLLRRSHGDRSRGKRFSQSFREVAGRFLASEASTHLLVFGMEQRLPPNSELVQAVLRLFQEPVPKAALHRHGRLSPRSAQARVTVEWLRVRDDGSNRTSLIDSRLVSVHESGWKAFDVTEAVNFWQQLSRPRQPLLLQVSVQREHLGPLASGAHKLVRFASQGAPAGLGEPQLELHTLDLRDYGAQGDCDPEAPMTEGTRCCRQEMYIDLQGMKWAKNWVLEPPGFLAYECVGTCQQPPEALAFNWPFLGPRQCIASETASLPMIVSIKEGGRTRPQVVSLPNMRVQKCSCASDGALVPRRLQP
Chain of Follistatin-related protein 3 (Homo sapiens) (O95633 whole entry, looked up): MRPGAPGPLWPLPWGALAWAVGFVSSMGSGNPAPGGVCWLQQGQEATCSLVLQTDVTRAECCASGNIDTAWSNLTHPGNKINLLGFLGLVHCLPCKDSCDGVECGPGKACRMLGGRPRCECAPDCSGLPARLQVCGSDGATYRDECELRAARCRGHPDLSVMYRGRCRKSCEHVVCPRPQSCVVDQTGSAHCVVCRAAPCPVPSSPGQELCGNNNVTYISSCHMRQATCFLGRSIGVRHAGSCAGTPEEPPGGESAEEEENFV
Chain of Torsin-1A-interacting protein 1 (Homo sapiens) (Q5JTV8 whole entry, looked up): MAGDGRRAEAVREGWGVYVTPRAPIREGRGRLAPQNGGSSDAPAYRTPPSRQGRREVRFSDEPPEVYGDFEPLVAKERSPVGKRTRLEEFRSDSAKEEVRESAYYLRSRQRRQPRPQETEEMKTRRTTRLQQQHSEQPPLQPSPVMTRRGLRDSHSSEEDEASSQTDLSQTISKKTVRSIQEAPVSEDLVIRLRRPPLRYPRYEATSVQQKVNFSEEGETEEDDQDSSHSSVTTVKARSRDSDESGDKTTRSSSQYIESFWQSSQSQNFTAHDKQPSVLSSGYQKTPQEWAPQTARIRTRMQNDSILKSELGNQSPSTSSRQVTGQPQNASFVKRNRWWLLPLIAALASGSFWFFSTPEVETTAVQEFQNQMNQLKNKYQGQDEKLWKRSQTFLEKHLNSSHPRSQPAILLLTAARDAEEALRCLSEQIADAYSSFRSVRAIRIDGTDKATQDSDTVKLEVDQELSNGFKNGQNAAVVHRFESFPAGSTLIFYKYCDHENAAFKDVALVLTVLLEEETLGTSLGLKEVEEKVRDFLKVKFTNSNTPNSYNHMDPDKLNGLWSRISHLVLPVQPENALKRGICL
Chain of Epidermal growth factor receptor (Homo sapiens) (P00533 whole entry, looked up): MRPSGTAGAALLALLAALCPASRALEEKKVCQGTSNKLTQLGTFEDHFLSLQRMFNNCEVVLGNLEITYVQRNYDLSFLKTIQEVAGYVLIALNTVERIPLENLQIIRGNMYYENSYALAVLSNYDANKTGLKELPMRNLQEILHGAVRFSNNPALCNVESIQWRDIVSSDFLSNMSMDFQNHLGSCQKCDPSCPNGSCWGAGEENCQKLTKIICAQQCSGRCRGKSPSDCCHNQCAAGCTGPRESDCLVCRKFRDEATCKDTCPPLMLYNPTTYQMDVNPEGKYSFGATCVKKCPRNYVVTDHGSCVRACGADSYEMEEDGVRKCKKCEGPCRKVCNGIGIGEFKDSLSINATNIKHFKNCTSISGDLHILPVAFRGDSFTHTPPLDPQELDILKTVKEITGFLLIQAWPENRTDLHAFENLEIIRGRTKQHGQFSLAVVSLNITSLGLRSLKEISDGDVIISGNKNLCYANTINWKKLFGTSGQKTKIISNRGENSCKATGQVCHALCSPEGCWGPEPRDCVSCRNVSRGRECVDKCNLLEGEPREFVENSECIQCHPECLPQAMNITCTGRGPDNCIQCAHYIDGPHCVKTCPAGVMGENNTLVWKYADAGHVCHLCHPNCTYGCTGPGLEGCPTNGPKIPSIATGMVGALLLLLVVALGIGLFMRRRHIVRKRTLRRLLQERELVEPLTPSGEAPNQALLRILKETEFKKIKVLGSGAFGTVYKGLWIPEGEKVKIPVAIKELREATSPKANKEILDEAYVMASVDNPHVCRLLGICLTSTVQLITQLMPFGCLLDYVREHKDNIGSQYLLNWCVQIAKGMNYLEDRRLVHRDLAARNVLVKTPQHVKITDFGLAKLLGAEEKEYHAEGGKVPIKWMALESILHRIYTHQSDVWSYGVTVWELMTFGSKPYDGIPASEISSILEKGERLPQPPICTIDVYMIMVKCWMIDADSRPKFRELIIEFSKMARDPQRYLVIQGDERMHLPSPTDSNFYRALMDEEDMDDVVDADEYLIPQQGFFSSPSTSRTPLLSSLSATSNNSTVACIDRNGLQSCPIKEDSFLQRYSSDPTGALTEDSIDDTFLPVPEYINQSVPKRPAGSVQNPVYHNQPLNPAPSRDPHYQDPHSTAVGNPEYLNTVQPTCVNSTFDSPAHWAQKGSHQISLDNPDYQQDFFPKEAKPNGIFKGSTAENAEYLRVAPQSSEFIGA
Chain of Alpha-bungarotoxin (Bungarus multicinctus) (P60615 whole entry, looked up): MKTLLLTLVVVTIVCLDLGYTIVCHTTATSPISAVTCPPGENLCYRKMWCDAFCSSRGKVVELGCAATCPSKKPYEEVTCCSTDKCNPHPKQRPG
Chain of Fibroblast growth factor 10 (Homo sapiens) (O15520 whole entry, looked up): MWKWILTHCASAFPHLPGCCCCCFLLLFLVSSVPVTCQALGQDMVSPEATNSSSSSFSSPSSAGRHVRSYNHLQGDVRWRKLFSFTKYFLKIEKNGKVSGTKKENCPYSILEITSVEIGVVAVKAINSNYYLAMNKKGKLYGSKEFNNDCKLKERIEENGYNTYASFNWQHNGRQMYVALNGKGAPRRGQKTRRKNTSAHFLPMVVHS
Chain of Dickkopf-related protein 1 (Homo sapiens) (O94907 whole entry, looked up): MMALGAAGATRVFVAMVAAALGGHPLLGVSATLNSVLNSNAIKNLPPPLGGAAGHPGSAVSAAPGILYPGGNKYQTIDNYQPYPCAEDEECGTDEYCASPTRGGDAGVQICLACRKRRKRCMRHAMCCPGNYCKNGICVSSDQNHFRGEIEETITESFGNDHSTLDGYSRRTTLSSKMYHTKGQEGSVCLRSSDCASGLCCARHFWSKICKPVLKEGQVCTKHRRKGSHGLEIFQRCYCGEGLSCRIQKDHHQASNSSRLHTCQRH

Regarding `O=C1[C@H]2[C@H]3[C@H](O)[C@H](O)CC(=NO[C@@H]4O[C@H](CO)[C@@H](O)[C@H](O)[C@H]4O)[C@H]3CC[C@H]2C(=O)N1c1ccc(F)cc1F`, the composite z-score in experiment [1] is -0.134; in [2], 0.0579; in [3] it was 0.129; in [5], -0.0077; in [6] it was -0.444; in experiment [7] it was 0.172. Besides, the composite z-score in [8] was 0.0345; in experiment [9] it was -0.494; in experiment [10] it was -1.81; in [11] it was 0.491; in experiment [13], 0.382; in experiment [14], -0.466. Besides, the composite z-score in [15] was -1.2; in experiment [16], -0.0088; in experiment [17], 0.178; in [18] it was -0.273; in experiment [19], -0.267; in experiment [20], 0.184. Further, the results for the z-score in [4] and in experiment [12] were 0.324 (inactive) and 0.29, respectively.

Turning to `C[C@@H]1CC[C@@H](C(=O)O)N[C@H]1c1cccc(N2CCOCC2)c1`, the composite z-score in experiment [1] is 0.168; in experiment [2], -0.191; in [3], -0.449; in experiment [5], 0.631; in experiment [6], 0.74; in [7], 0.797. Also, the composite z-score was 0.409 in experiment [8]; 0.109 in [9]; 0.0223 in [10]; 0.456 in experiment [11]; 0.436 in experiment [13]; -0.101 in [14]. Moreover, the composite z-score is -0.0411 in experiment [15]; -0.0758 in [16]; -0.262 in [17]; -0.324 in [18]; 0.513 in experiment [19]; 0.851 in [20]. The z-score in experiment [4] was -1.02 (inactive); in experiment [12], 0.47.

As to `CCOC(=O)[C@H](CC(C)C)NC(=O)CCC1CC(OC(=O)NCc2ccc3c(c2)OCO3)CC2(CCCC(COC(=O)NCCc3ccc(Cl)cc3)O2)O1` (stereo not given in full), the composite z-score in experiment [1] is 0.193; in [2], -0.0218; in [3] it was -0.514; in [5], 0.525; in experiment [6], 0.293; in [7] it was 0.199. For the same compound, the composite z-score in [8] was 0.829; in [9] it was 0.96; in [10], 0.101; in experiment [11], 0.838; in [13] it was 0.582; in experiment [14], -0.131. Moreover, the composite z-score is -0.572 in experiment [15]; -0.0556 in [16]; -0.283 in [17]; -0.363 in experiment [18]; 0.426 in [19]; 0.983 in experiment [20]. The z-score in experiment [4] is 0.0274 (inactive); in [12] it was 0.225.

Take `O=C1[C@H]2CCn3c(=O)n(-c4ccccc4)c(=O)n3[C@H]2[C@H](O)[C@@H]2O[C@H]12`: the composite z-score in experiment [1] was 0.784; in experiment [2] it was -0.418; in experiment [3], -0.438; in experiment [5], 0.837; in experiment [6], 0.381; in [7] it was 0.299. Moreover, the composite z-score in [8] was 0.148; in [9], 0.427; in experiment [10], 0.269; in experiment [11], -0.453; in experiment [13] it was 0.33; in [14], -0.14. The composite z-score in experiment [15] is -0.391; in experiment [16], -0.247; in experiment [17] it was -0.124; in [18], -0.0428; in [19], 0.085; in experiment [20], 0.658. The results for the z-score in [4] and in experiment [12] were 0.583 (inactive) and -0.687, respectively.

Consider `CCN1C(C)=C(C(=O)OC)[C@@H](c2ccccc2)N2C(=O)[C@](O)(C(=O)OC)CC(C(C)=O)=C12`, for which the composite z-score is -0.166 in experiment [1]; -0.324 in [2]; -0.745 in experiment [3]; 0.302 in [5]; 0.489 in experiment [6]; 0.633 in [7]. For the same compound, the composite z-score in experiment [8] is 0.557; in experiment [9], 0.514; in experiment [10] it was 0.423; in experiment [11], 0.285; in experiment [13], 0.784; in [14], -0.232. The composite z-score is -0.604 in experiment [15]; -0.0037 in experiment [16]; -0.179 in experiment [17]; 0.0511 in experiment [18]; 0.455 in experiment [19]; 0.371 in experiment [20]. The values for the z-score in experiment [4] and in experiment [12] were 0.15 (inactive) and 0.308, respectively.

Take `COC(=O)[C@H](C)NC(=O)CCC1CC(OC(=O)NCc2cccc3ccccc23)CC2(CCCC(COC(=O)NCCc3ccccc3OC)O2)O1` (stereo not given in full): the composite z-score in experiment [1] was 0.906; in [2] it was -0.0471; in experiment [3], -0.433; in [5], 1.23; in experiment [6], 1.12; in [7], 0.454. Further, the composite z-score in experiment [8] is 1.25; in [9], 0.686; in experiment [10] it was -0.267; in experiment [11], 1.39; in experiment [13], 0.621; in experiment [14], 0.75. Besides, the composite z-score in experiment [15] was -0.37; in experiment [16], -0.15; in experiment [17], 0.0141; in experiment [18] it was 0.0356; in experiment [19], 0.787; in [20] it was 0.638. The z-score in experiment [4] was -0.105 (inactive); in experiment [12], -0.314.
